54 molecules from ChEMBL document CHEMBL4513216, “Probing the Open Global Health Chemical Diversity Library for Multistage-Active Starting Points for Next-Generation Antimalarials” (ACS Infect Dis, 2020) can be followed below.

SMILES strings stand for the structures. Screen size: about 69,000 compounds; about 8,600 (12%) showed an effect of 50% or more. What follows is part of a selection rich in strong results, with near analogues and random picks from the rest.

This test concerns Plasmodium berghei. The experiment in a line: Screen against P. berghei liver stage (PbLuc), transformed with Luciferase, at 10uM. The conditions noted are these: tested at 10 uM. The format is functional, HepG2.
In the case of `CC(C)C(=O)NCC(=O)N1CCC2(CC1)c1ccccc1[C@@H](N)[C@@H]2O`, the INHIBITION was -26.1%.

With `CCOc1c(F)cccc1C(=O)N(CC)C(C)c1cccnc1` (centres undefined), the INHIBITION is recorded as 43.1%.

On to `CC(=O)NCc1ccc(-c2ccccc2C(=O)O)cn1`, for which the INHIBITION is -24.5%.

On to `CC(C)NC(=O)N1CCN(C(=O)NC(C)C)CC2(CNC(=O)C2)C1`, for which the INHIBITION was found to be -2.17%.

For `c1c(CN2CCCC2)nc2n1CCNC2`, the INHIBITION was determined as 33.4%.

For the molecule `CSc1ccc(CNC(c2ccc(F)cc2)c2nccn2C)cc1` (centres undefined), the INHIBITION is reported as -1.6%.

Consider `O=C(c1ccc(CNC2CCSC2)cc1)N1CCCC1` (centres undefined), for which the INHIBITION came out at -4.12%.

In the case of `COc1ccc(S(=O)(=O)Nc2cnc(N(C)C)nc2)cc1`, the INHIBITION is listed as 40.6%.

With `C[C@]1(O)CCN(Cc2nccs2)C[C@@H]1Oc1cccc(F)c1`, the INHIBITION turned out to be 26.3%.

In the case of `CCc1nc(N)nc(N(C)Cc2nncn2CCOC)c1C`, the INHIBITION was 73.5%.

Take `COCCN(CCOC)C(=O)c1cnn(C)c1C`: the INHIBITION was 90.7%.

For the molecule `CCN(CC(=O)NC1(C)CCS(=O)(=O)C1)Cc1ccc(OC)c(F)c1` (centres undefined), the INHIBITION came to -9.37%.

Consider `COCCC(=O)N1CCC(c2cc3ncc(C)nc3[nH]2)CC1`, for which the INHIBITION is listed as 15.9%.

`COCC(=O)NCCc1ccc(Cl)s1`: the INHIBITION turned out to be 28.4%.

Regarding `CNc1ncccc1CN1CCCCC1c1ccnc(N)n1` (centres undefined), the INHIBITION is reported as 32.3%.

Consider `Cc1cc(C)cc(C(C)NC(=O)c2ccc(CS(C)(=O)=O)o2)c1` (centres undefined), for which the INHIBITION is listed as 54.3%.

In the case of `CC1c2ncc(Cn3cncn3)n2CCN1C(=O)c1ccccn1` (centres undefined), the INHIBITION is given as 60.9%.

Consider `C[C@H](C(=O)N1Cc2ccccc2CC2(CCCN2C)C1)c1ccccc1` (some centres undefined), for which the INHIBITION turned out to be 51.6%.

Regarding `Cc1cnn(CCNCC(O)c2ccc(F)c(F)c2)c1` (centres undefined), the INHIBITION was determined as 7.21%.

Regarding `Cc1ccc(-c2cc(C(=O)NCCCc3csc(N)n3)[nH]n2)o1`, the INHIBITION was 64.6%.

`Cc1cccc(C(=O)N2C[C@@H]3C(CC(=O)NC(C)C)[C@@H]3C2)n1` (some centres undefined): the INHIBITION stood at -50.4%.

As for `COCCOCCNC(=O)N1CCc2c(F)ccc(F)c2C1`, the INHIBITION is listed as 5.38%.

In the case of `NC(=O)CN1CCC(c2cncc(-c3cccc(Cl)c3)n2)CC1`, the INHIBITION was -40.6%.

Consider `Oc1nc(N2CCOCC2)nc2c1CCN(Cc1cccnc1)CC2`, for which the INHIBITION is 23.3%.

For the molecule `O=C(c1ccnnc1)N1CCN(Cc2ccncc2)c2ncccc2C1`, the INHIBITION was 23.3%.

For the molecule `C=C(C)COc1ccc(C(=O)NCC2CC(CC)=NO2)cc1` (centres undefined), the INHIBITION is recorded as 6.26%.

With `CC(=O)c1c(F)cccc1N1CCC(CS(N)(=O)=O)CC1`, the INHIBITION is 30.1%.

Turning to `O=C(NCC(O)COc1ccccc1)Nc1nncs1` (centres undefined), the INHIBITION amounted to 53.1%.

Turning to `Cc1ccc(CN2C[C@@H]3COC[C@H](NS(C)(=O)=O)[C@@H]3C2)o1`, the INHIBITION came to 6.38%.

On to `CN(CCO)CC1COCCN1C(=O)C1CCCCC1` (centres undefined), for which the INHIBITION is recorded as 40.7%.

As for `Cn1cc(CN2CCCCC2c2ccc(-c3cccc(Cl)c3)nc2)cn1` (centres undefined), the INHIBITION is 57.3%.

As for `COc1ccc(CN2CCCC(Cn3nc(C)nc3C)C2)cc1F` (centres undefined), the INHIBITION is recorded as -15.8%.

In the case of `O=C(Nc1ccc(N2CCOCC2)nc1)N1CCc2sccc2C1`, the INHIBITION is -17.9%.

Take `Cc1cc2n(n1)CC(CNC1CCN(c3ccccn3)CC1)CN2` (centres undefined): the INHIBITION was determined as 31.4%.

In the case of `CCCn1cc(-c2cc(C(=O)N(C)C)c3ccc(OC)cc3n2)cn1`, the INHIBITION is recorded as 29.85%.

For `CCOc1ccc(C(=O)Nc2c(C)nc3cccc(C)n3c2=O)cc1`, the INHIBITION came out at -14.7%.

In the case of `Fc1ccc(F)c(CN2CCC(c3cnccn3)CC2)c1`, the INHIBITION came to 34.1%.

As to `O=C(c1ccco1)N1CCOCC2(C1)CN(c1cccnc1)C(=O)CO2` (centres undefined), the INHIBITION is 3.58%.

For the molecule `CCOCC1COCCC12CCN(C(=O)CCOC)CC2` (centres undefined), the INHIBITION turned out to be 8.67%.

As to `OC(CN1CCC(CNCc2ccccn2)CC1)c1ccccc1` (centres undefined), the INHIBITION is recorded as -36.1%.

For the molecule `NC(=O)C1CCN(C(=O)CCn2ccc3ccc(Br)cc32)CC1`, the INHIBITION came out at 10.6%.

Turning to `Cc1nc(CN2C(=O)C[C@@H]3[C@@H]2CCN3Cc2cnn(C)c2)cs1`, the INHIBITION is -8.51%.

As to `Cc1noc(C(C)N2CCN(c3ccc(C#N)cn3)CC2)n1` (centres undefined), the INHIBITION stood at -5.78%.

For the molecule `COCC(C)(C#N)NC(=O)c1cn(-c2cccc(Cl)c2F)nn1` (centres undefined), the INHIBITION came to 55.6%.

`Cc1cc(-c2cc(-c3cc(CC(=O)O)cs3)nc(N)c2C#N)oc1C`: the INHIBITION came to 33.9%.

As for `Cc1cc(C)c(C#N)c(N2CCC3(CCCN(CCO)C3=O)C2)n1` (centres undefined), the INHIBITION is given as -17.2%.

Consider `COC(C)(CNS(=O)(=O)c1cnn(C)c1)c1ccccc1F` (centres undefined), for which the INHIBITION turned out to be -19.1%.

For the molecule `Cc1nc([C@@H]2C[C@@H]3CCN(C(=O)c4ccsc4)C[C@H]3O2)no1`, the INHIBITION is 18.5%.

For the molecule `c1cnn(CCCO[C@@H]2CC[C@H]3[C@H]2OCCN3CC2CCOCC2)c1`, the INHIBITION is reported as 26.3%.

With `Cc1nccn1-c1ccc(CN2CC3C[C@@H](O)CN3C[C@@H]2C)cc1` (some centres undefined), the INHIBITION is reported as -44.8%.

As to `O=c1cnc2ccccc2n1CCCn1ccnc1`, the INHIBITION was found to be 34%.

For `COCC1CN(C(=O)Cc2ccccn2)Cc2ncnn2C1` (centres undefined), the INHIBITION is given as 64.9%.

On to `c1ccc(CCc2n[nH]c(C3CCOC3)n2)cc1` (centres undefined), for which the INHIBITION is 21.5%.

As for `c1ccc(CN2Cc3nccn3CC(Cn3cccn3)C2)nc1` (centres undefined), the INHIBITION came out at 56.6%.
